Reference: PubChem BioAssay (EPA / NIEHS)
Calls of active or inactive are those of the source. Rule for the calls: active = hit-call score of the fitted dose curve at least 0.9, where 1 is the maximum; inactive = score below 0.9.

What was measured:
[1] = ATG_E_Box_CIS: Attagene CIS-FACTORIAL HepG2 Assay for human Enhancer Box (E-box) (AID 2282936); settings: HepG2 E-box cis-reporter transcription, actives raise or lower the signal
Method in brief: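 Fluorescent reporter fragments separated by capillary electrophoresis gave the signal; mRNA came from HepG2 cells transfected with cis-element reporters and treated 24 h. Curves fitted bidirectionally relative to DMSO controls.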

[2] = ATG_M_61_CIS: Attagene CIS-FACTORIAL HepG2 Assay for M61 Transcription Factor (Internal Marker) (AID 2282937); settings: HepG2 Attagene CIS-FACTORIAL M61 internal marker reporter; actives raise or lower the signal
Method in brief: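 Human liver HepG2, transient MRTU transfection (cis promoter elements), 24 h compound. Total RNA → oligo(dT) RT → PCR → FAM label → HpaI → CE. Internal background marker; bidirectional fitting, DMSO = baseline.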

[3] = ATG_EGR_CIS: Attagene CIS-FACTORIAL HepG2 Assay for human Early Growth Response 1 (EGR1) (AID 2282938); settings: HepG2 Attagene CIS-FACTORIAL EGR reporter mRNA; actives raise or lower the signal
Method in brief: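 Transient transfection of human HepG2 with multiple cis-regulated reporter units, chemical exposure 24 h, total RNA isolated. Reverse transcription, PCR, fluorescent labelling and capillary electrophoresis quantify reporter transcripts; activity fitted bidirectionally against DMSO.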

[4] = ATG_M_19_CIS: Attagene CIS-FACTORIAL HepG2 Assay for M19 Transcription Factor (Internal Marker) (AID 2282939); settings: HepG2 Attagene CIS-FACTORIAL M19 internal marker reporter; actives raise or lower the signal
Method in brief: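 Background-control endpoint from a multiplexed HepG2 reporter panel. Cells carrying cis-regulated reporter constructs are treated 24 h, then reporter transcripts are amplified, fluorescently labelled and sized by capillary electrophoresis. DMSO defines baseline.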

[5] = ATG_Ets_CIS: Attagene CIS-FACTORIAL HepG2 Assay for human Erythroblast Transformation Specific (ETS) (AID 2282941); settings: HepG2 ETS cis-reporter transcription, actives raise or lower the signal
Method in brief: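 RT-PCR/capillary electrophoresis fluorescence read-out of reporter mRNA; HepG2 transient multi-reporter transfection; 24 h compound exposure; gain or loss of signal fitted bidirectionally relative to DMSO.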

[6] = target: Hepatocyte nuclear factor 3-beta (Homo sapiens) (UniProt Q9Y261); assay: ATG_FoxA2_CIS: Attagene CIS-FACTORIAL HepG2 Assay for human Forkhead box A2 (FOXA2) (AID 2282942); settings: HepG2 cis-reporter transcription factor activity, 24 h; actives raise or lower the signal
Method in brief: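 Transient MRTU transfection of HepG2 liver cells; 24 h treatment; total RNA → oligo(dT) RT → PCR → FAM primer extension → HpaI cut → CE. Bidirectional fit vs DMSO.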

[7] = ATG_FoxO_CIS: Attagene CIS-FACTORIAL HepG2 Assay for human Forkhead box O (FoxO) (AID 2282943); settings: HepG2 Attagene cis-reporter, FoxO element, mRNA; actives raise or lower the signal
Method in brief: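 Endogenous transcription factor activity read from multiplexed cis-promoter reporter transcripts in transiently transfected HepG2, 24 h after dosing. Reporter RNA measured via RT-PCR plus capillary electrophoresis of FAM-labeled products; gain or loss relative to DMSO.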

[8] = ATG_GATA_CIS: Attagene CIS-FACTORIAL HepG2 Assay for human GATA Binding Protein (AID 2282944); settings: HepG2 GATA cis-element reporter, Attagene multiplex mRNA; actives raise or lower the signal
Method in brief: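 Endogenous transcription factor activity was captured through cis-promoter-driven reporters in transfected HepG2 cells. After 24 h exposure, reporter transcripts were quantified by RT-PCR with fluorescent capillary electrophoresis, and responses fitted both directions against DMSO.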

[9] = ATG_GLI_CIS: Attagene CIS-FACTORIAL HepG2 Assay for human Zinc Finger Protein GLI1 (AID 2282945); settings: HepG2, Attagene cis-factorial reporter mRNA, GLI element; actives raise or lower the signal
Method in brief: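 Bidirectional curve fits relative to DMSO, using reporter mRNA levels from RT-PCR plus capillary electrophoresis. Cells were HepG2 transiently carrying cis-regulated reporter constructs, harvested 24 h after dosing.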

[10] = ATG_GRE_CIS: Attagene CIS-FACTORIAL HepG2 Assay for human Glucocorticoid Response Elements (GRE) (AID 2282947); settings: HepG2 GRE cis-reporter, Attagene multiplex mRNA; actives raise or lower the signal
Method in brief: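 Multiplexed cis-reporter mRNA induction, HepG2, 24 h post-dose. RT-PCR, FAM-labelled, HpaI-digested amplicons by CE. Bidirectional fit vs DMSO.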

[11] = ATG_ISRE_CIS: Attagene CIS-FACTORIAL HepG2 Assay for human Interferon Regulatory Factor 1 (IRF1) binding to an Interferon-Stimulated Response Element (ISRE) (AID 2282948); settings: HepG2 ISRE cis-reporter (Attagene), mRNA transcription readout; actives raise or lower the signal
Method in brief: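 Read-out: fluorescent RT-PCR products resolved by capillary electrophoresis, reporting endogenous transcription factor activity via ISRE-driven reporter mRNA in transfected HepG2 cells dosed for 24 h; gain or loss fitted relative to DMSO.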

[12] = ATG_M_32_CIS: Attagene CIS-FACTORIAL HepG2 Assay for M32 Transcription Factor (Internal Marker) (AID 2282949); settings: HepG2 Attagene cis-factorial M32 reporter, mRNA; actives raise or lower the signal;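 note: background control marker of the multiplexed CIS panel rather than a real target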
Method in brief: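 Transient MRTU transfection of HepG2; 24 h compound treatment; TriZol RNA, oligo(dT) RT, reporter PCR, 6-FAM primer extension, HpaI cut, CE. Gain/loss of signal vs DMSO.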

[13] = ATG_M_06_CIS: Attagene CIS-FACTORIAL HepG2 Assay for M06 Transcription Factor (Internal Marker) (AID 2282950); settings: HepG2 Attagene CIS-FACTORIAL M06 internal marker reporter; actives raise or lower the signal
Method in brief: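 Steps: transfect HepG2 with multiplexed cis-element reporter constructs; dose chemical 24 h; extract RNA with DNase treatment; reverse-transcribe, PCR-amplify, 6-FAM label, HpaI digest; separate fragments by capillary electrophoresis. Activity fitted both directions versus DMSO.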

[14] = target: Hypoxia-inducible factor 1-alpha (Homo sapiens) (UniProt Q16665); assay: ATG_HIF1a_CIS: Attagene CIS-FACTORIAL HepG2 Assay for human Hypoxia Inducible Factor 1 (HIF1A) (AID 2282951); settings: HepG2 Attagene cis-factorial HIF1a reporter transcription; actives raise or lower the signal
Method in brief: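 Transient MRTU transfection of human HepG2 liver cells, 24 h compound treatment, then total RNA isolation, oligo(dT) reverse transcription, PCR amplification, fluorescent labelling and capillary electrophoresis of reporter fragments. Gain or loss relative to DMSO.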

[15] = target: Hepatocyte nuclear factor 6 (Homo sapiens) (UniProt Q9UBC0); assay: ATG_HNF6_CIS: Attagene CIS-FACTORIAL HepG2 Assay for human Hepatocyte Nuclear Factor 6 (HNF6) (AID 2282952); settings: HepG2 Attagene cis-factorial HNF6 reporter transcription; actives raise or lower the signal
Method in brief: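 Endogenous transcription factor activity in human HepG2 liver cells was captured through cis-regulated reporter constructs. After 24 h treatment, reporter mRNA was measured by RT-PCR with capillary electrophoresis, and activity was fitted in both directions relative to DMSO.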

[16] = ATG_MRE_CIS: Attagene CIS-FACTORIAL HepG2 Assay for human Metal Responsive Element (MRE) (AID 2282954); settings: HepG2 MRE cis-reporter transcription, Attagene multiplex; actives raise or lower the signal
Method in brief: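 Multiplexed cis-reporter assay in human HepG2 liver cells, 24 h incubation with test chemical. Reporter transcripts measured by RT-PCR and capillary electrophoresis; values from bidirectional curve fitting versus DMSO.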

[17] = ATG_PBREM_CIS: Attagene CIS-FACTORIAL HepG2 Assay for human Phenobarbital-responsive Enhancer Module (PBREM) (AID 2282955); settings: HepG2 PBREM cis-reporter, Attagene multiplexed transcription; actives raise or lower the signal
Method in brief: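 Endogenous transcription factors in human liver HepG2 cells drive a PBREM cis-element reporter, whose transcript level after 24 h treatment is quantified by RT-PCR with capillary electrophoresis; activity fitted in both directions against DMSO.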

[18] = target: Bile acid receptor (Homo sapiens) (UniProt Q96RI1); assay: ATG_IR1_CIS: Attagene CIS-FACTORIAL HepG2 Assay for human Nuclear Receptor Subfamily 1 Group H Member 4 (NR1H4), IR1 submotif (AID 2282946); settings: IR1 reporter transcription, actives raise or lower the signal
Method in brief: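 HepG2 cells transiently transfected with multiplexed cis-element reporter units read endogenous transcription factor activity. After 24 h compound exposure, reporter mRNA was quantified by RT-PCR, fluorescent labelling, HpaI digestion and capillary electrophoresis; bidirectional fitting versus DMSO baseline.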

[19] = target: Heat shock factor protein 1 (Homo sapiens) (UniProt Q00613); assay: ATG_HSE_CIS: Attagene CIS-FACTORIAL HepG2 Assay for human Heat Shock Transcription Factor 1 (HSE) (AID 2282953); settings: HepG2 HSE cis-reporter, Attagene RNA transcription; actives raise or lower the signal
Method in brief: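 Cells were transfected with cis-element-driven reporter constructs, dosed for 24 h, then total RNA was reverse-transcribed and reporter cDNA amplified, FAM-labelled and digested with HpaI. Fragments were resolved by capillary electrophoresis; gain or loss was fitted against DMSO.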

Measured: AC50

Chain of Heat shock factor protein 1 (Homo sapiens) (Q00613 whole entry, looked up, the tested form may be a part): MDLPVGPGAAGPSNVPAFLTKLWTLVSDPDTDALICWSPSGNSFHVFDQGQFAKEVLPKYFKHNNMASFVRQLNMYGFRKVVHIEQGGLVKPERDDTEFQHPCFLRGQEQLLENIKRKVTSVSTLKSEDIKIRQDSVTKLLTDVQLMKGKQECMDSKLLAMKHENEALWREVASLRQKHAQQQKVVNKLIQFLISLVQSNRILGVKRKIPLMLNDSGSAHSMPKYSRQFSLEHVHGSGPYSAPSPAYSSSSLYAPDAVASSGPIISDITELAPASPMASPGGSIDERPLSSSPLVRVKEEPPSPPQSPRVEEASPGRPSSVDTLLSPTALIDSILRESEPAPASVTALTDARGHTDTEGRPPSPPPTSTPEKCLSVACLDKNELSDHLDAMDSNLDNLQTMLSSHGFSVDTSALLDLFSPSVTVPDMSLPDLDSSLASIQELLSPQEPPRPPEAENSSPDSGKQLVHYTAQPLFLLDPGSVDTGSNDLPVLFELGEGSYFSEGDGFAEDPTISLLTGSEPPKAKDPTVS
Chain of Bile acid receptor (Homo sapiens) (Q96RI1 whole entry, looked up): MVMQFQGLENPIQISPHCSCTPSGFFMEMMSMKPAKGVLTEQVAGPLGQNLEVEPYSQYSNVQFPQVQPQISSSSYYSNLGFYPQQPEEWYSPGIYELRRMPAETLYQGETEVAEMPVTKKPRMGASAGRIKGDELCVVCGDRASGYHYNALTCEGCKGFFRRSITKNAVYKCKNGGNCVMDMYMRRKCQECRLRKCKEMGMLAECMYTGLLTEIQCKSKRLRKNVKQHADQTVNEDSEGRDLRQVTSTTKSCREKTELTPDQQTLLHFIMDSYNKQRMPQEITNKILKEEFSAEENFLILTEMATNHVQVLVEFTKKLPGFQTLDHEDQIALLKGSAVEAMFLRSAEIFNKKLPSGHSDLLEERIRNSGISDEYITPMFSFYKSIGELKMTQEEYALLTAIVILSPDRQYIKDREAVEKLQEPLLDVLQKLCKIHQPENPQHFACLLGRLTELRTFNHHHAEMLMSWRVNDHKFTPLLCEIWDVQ
Chain of Hepatocyte nuclear factor 6 (Homo sapiens) (Q9UBC0 whole entry, looked up): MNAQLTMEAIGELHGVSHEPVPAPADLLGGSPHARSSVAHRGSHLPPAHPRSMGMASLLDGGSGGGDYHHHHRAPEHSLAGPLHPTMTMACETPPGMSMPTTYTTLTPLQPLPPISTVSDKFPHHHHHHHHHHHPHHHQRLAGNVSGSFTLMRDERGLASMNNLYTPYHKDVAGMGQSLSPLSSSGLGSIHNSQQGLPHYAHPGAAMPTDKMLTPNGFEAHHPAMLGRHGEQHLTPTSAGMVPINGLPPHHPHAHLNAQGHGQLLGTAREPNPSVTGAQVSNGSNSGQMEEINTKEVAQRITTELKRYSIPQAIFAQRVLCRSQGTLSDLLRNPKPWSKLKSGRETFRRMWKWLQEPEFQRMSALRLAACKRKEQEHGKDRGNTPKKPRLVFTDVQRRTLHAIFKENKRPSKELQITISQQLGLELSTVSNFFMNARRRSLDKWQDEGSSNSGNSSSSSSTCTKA
Chain of Hypoxia-inducible factor 1-alpha (Homo sapiens) (Q16665 whole entry, looked up, the tested form may be a part): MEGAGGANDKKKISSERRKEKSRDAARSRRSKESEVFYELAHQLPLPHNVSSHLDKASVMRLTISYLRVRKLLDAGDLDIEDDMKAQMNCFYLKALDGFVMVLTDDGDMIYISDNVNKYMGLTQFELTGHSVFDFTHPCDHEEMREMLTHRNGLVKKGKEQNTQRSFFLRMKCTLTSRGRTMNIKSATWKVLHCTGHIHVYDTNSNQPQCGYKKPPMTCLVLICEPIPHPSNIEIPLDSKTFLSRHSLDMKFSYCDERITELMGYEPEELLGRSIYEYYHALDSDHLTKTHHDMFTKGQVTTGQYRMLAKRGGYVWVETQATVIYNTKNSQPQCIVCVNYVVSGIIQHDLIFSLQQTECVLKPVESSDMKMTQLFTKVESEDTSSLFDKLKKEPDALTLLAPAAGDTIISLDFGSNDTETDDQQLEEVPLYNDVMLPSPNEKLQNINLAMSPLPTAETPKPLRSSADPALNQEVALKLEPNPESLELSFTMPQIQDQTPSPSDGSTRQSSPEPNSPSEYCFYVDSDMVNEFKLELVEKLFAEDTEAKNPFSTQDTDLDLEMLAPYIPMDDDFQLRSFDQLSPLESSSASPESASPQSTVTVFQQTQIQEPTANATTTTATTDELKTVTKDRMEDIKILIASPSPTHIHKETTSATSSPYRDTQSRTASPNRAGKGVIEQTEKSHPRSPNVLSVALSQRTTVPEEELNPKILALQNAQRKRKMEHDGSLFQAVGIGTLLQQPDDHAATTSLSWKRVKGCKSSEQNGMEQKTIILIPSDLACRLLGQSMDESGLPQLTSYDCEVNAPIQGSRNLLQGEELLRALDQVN
Chain of Hepatocyte nuclear factor 3-beta (Homo sapiens) (Q9Y261 whole entry, looked up): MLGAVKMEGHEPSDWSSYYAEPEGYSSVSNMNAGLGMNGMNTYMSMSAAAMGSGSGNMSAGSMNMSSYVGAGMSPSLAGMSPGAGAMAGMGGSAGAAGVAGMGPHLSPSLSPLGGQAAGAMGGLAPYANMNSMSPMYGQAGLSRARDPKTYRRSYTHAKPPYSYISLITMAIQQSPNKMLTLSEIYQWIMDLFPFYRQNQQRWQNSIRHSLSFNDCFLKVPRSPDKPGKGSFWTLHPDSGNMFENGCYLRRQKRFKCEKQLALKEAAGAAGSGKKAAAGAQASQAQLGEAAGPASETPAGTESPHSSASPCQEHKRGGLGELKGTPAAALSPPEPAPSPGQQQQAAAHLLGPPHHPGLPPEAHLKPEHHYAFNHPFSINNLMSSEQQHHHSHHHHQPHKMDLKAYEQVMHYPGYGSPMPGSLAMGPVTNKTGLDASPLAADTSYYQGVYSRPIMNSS

CCCCC(CC)COC(C)=O (configuration not stated)
not listed: [18] | [19]
inactive: all other assays above

CC(=O)C(C)O (configuration not stated)
not listed: [10]
inactive: all other assays above

O=C(CS)OCCOC(=O)CS
active: [1] 58.7 µM | [11] 57.8 µM
not listed: [10]
inactive: all other assays above

COC(CC(C)CCCC(C)(C)O)OC (configuration not stated)
not listed: [18]
inactive: all other assays above

CS(=O)(=O)c1ccc(Cl)cc1
not listed: [18]
inactive: all other assays above

OC[C@H]1O[C@@H]2O[C@H]3[C@H](O)[C@@H](O)[C@@H](O[C@H]4[C@H](O)[C@@H](O)[C@@H](O[C@H]5[C@H](O)[C@@H](O)[C@@H](O[C@H]6[C@H](O)[C@@H](O)[C@@H](O[C@H]7[C@H](O)[C@@H](O)[C@@H](O[C@H]8[C@H](O)[C@@H](O)[C@@H](O[C@H]9[C@H](O)[C@@H](O)[C@@H](O[C@H]1[C@H](O)[C@H]2O)O[C@@H]9CO)O[C@@H]8CO)O[C@@H]7CO)O[C@@H]6CO)O[C@@H]5CO)O[C@@H]4CO)O[C@@H]3CO
not listed: [15] | [18]
inactive: all other assays above

CC1=NN(c2ccc(S(=O)(=O)O)cc2)C(=O)C1
not listed: [18]
inactive: all other assays above

CCOCCOCCOCC
not listed: [18]
inactive: all other assays above

O=Cc1ccccc1S(=O)(=O)O
not listed: [14] | [18]
inactive: all other assays above

CS(C)=O
not listed: [7] | [16] | [17]
inactive: all other assays above

CCCCC1CCC(O)CC1 (configuration not stated)
not listed: [8] | [11] | [19]
inactive: all other assays above

C#CC(C)N(C)C(=O)Nc1ccc(Cl)cc1 (configuration not stated)
not listed: [8] | [10] | [13]
inactive: all other assays above

CC(C=O)Cc1ccc(C(C)(C)C)cc1 (configuration not stated)
not listed: [7] | [15] | [16] | [19]
inactive: all other assays above
